DRD3 agonist = qHTS of D3 Dopamine Receptor Agonist: qHTS. D(3) dopamine receptor (Homo sapiens), P35462. D3R DiscoveRx beta-arrestin cells, luminescence, 90 min. max activation, %. hit rate 0.58% among 410,000; in the data active = max activation above about 30%; note: 0% is about no effect
Target sequence (P35462 whole entry, looked up): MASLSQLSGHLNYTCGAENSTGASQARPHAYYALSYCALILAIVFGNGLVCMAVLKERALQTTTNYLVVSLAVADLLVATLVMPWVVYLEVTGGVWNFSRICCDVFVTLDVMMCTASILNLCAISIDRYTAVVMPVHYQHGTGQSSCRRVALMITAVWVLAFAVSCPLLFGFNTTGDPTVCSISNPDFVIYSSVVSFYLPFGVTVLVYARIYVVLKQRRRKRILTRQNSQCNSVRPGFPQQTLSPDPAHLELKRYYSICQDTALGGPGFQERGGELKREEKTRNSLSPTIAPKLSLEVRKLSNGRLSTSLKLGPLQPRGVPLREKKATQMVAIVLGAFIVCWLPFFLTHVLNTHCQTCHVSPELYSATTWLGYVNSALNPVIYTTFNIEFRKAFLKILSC
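Agonist-mode cell screen: cells plated at 1500/well and incubated overnight at 37 °C, then exposed to library compounds for 90 min at 37 °C. Detection reagent was added for 30–60 min at room temperature, and luminescence was read.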
KB-V1 MDR tox = qHTS assay for MDR1-selective chemotherapeutics: Primary screen using the drug-selected MDR subline cells KB-V1 | KB-V1 MDR cells viability, CellTiter-Glo, 72 h | Potency, µM (doses to about 46.1 µM), actives largely listed as cytotoxic | hit rate 3.4% among 400,000; note: potency is the fitted concentration of half-maximal effect; % is set by controls: 0 for no effect and ±100 for the full control effect; nearly all actives have a fitted effect of over 60% in size
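In this primary screen, KB-V1 cells overexpressing P-gp are incubated with library compounds (lowest to highest concentration) for 72 h at 37 degrees C before a luminescent ATP viability read.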
SW480 rereplic = A quantitative high throughput screen for small molecules that induce DNA re-replication in SW480 colon adenocarcinoma cells; SW480 DNA re-replication, Hoechst DNA content imaging, 48 h; Potency, µM (top dose mostly 46.1 µM), without a hit: at the highest dose re-replication activation, most hits filed as activators; hit rate 1.8% among 340,000; note: potency is the fitted concentration of half-maximal effect; % of control where 0% means no effect; nearly all actives have a fitted effect of over 55% in size
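Readout is total intensity of Hoechst-stained nuclei, excited at 405 nm and collected at 500-530 nm. Compound treatment lasted 48 hr at 37 C in 5% CO2 before staining.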
KB-3-1 tox = qHTS assay for MDR1-selective chemotherapeutics: Primary screen using the parental adenocarcinoma cell KB-3-1; KB-3-1 viability, CellTiter-Glo ATP luminescence, 72 h; Potency, µM (titrated, usually from 46.1 µM), usual class: cytotoxic; hit rate 1.4% among 400,000; note: potency is the fitted concentration of half-maximal effect; % is set by controls: 0 for no effect and ±100 for the full control effect; nearly all actives have a fitted effect of over 60% in size
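Here the drug-naive KB-3-1 line serves as comparator for MDR sub-line selectivity; cells received compound titrations, 72 h at 37 °C, then CellTiter-Glo readout.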
DRD3 antagonist = qHTS of D3 Dopamine Receptor Antagonist: qHTS; D(3) dopamine receptor (Homo sapiens), P35462; D3R cells, DiscoveRx beta-arrestin luminescence, antagonist mode; hits give low values; max response, negative = inhibition, %; hit rate 2.5% among 360,000; AID 652054, 2013; in the data active = max response below about -50%; inconclusive = no clear call, values can overlap the other calls; note: % is set by controls: 0 for no effect and ±100 for the full control effect
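Cells plated overnight at 1500 cells/well, then exposed to library compounds with dopamine controls for 90 minutes at 37 degrees C. DiscoveRx reagent added for 30–60 minutes at room temperature; luminescence read, quantitative HTS format.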
MCF10A rereplic = A quantitative high throughput screen for small molecules that induce DNA re-replication in MCF 10a normal breast cells. MCF 10A DNA re-replication, Hoechst nuclear intensity, 48 h. Potency, µM (top dose mostly 46.1 µM), inactives show at the highest dose activity, positive = re-replication, actives largely listed as activators. hit rate 2.9% among 350,000. AID 624296, 2012; note: potency is the fitted concentration of half-maximal effect; % of control where 0% means no effect; nearly all actives have a fitted effect of over 50% in size
* hit, by the source's call; i = inactive; ? = inconclusive; nt = not tested or not shown; [ ] = another dose, or the depositor's remark. Most compounds without a hit are left out; they make up all but 8.9% or so of the library. Unless noted, calls come from the whole dose curve; as a rule, active = well fitted curve in the direction sought with a large enough effect; inconclusive = small, poorly fitted or top-dose-only effect, or another doubt; inactive = no such curve, though single readings can be large; an effect the other way counts as inactive or inconclusive.

SMILES	DRD3 agonist	KB-V1 MDR tox	SW480 rereplic	KB-3-1 tox	DRD3 antagonist	MCF10A rereplic
COC(=O)[C@@]12C[C@@H](CC(=O)NCc3cccc4ccccc34)C(=O)N(Cc3cccc4ccccc34)C1=CCC(C)(C)C2	3	?	nt	i	8	nt
COc1cccc(C(=O)Nc2ccc3nc(SCCOc4ccccc4)sc3c2)c1	1	i	nt	i	nt	nt
O=C(NCC(=O)N1CCN(C(c2ccccc2)c2ccccc2)CC1)c1ccccc1Br	1	i	nt	?	9	nt
Oc1ccc(N=Nc2cccc(C(F)(F)F)c2)cc1C=Nc1ccc(N2CCOCC2)cc1	-9	i	?	i	-25	5.8µM*
CCOc1ccc(NC(=O)CN2CCN(C3c4ccccc4-c4ccccc43)CC2)cc1	0	18µM*	12%	i	4	?
COc1cccc(CNC(=O)c2ccc3c(c2)c(C)c(C)n3Cc2ccccc2)c1OC	2	i	nt	i	nt	nt
CC1CCN(c2ccc(S(=O)(=O)NC3=NCCCCC3)cc2[N+](=O)[O-])CC1	0	21µM*	-11%	?	4	17%
C=CCNc1nc(NC2CCN(C)CC2)c2cc(OC)c(OC)cc2n1	nt	i	nt	?	nt	nt
CC[C@@H](C)CCCCC(=O)N[C@H](CCN)C(=O)N[C@@H](C(=O)N[C@H](CCN)C(=O)N[C@@H]1CCNC(=O)C([C@@H](C)O)NC(=O)[C@@H](CCN)NC(=O)[C@@H](CCN)NC(=O)[C@@H](CC(C)C)NC(=O)[C@@H](Cc2ccccc2)NC(=O)[C@@H](CCN)NC1=O)[C@@H](C)O (stereo partly specified)	7	nt	nt	nt	nt	nt
CCc1cc2c(=O)c(-c3cnn(-c4ccccc4)c3)c(C(F)(F)F)oc2c(CN(C)C)c1O	17	1.8µM*	-7%	i	14	-6%
O=C(Nc1ccc2nc3n(c(=O)c2c1)CCCCC3)c1ccccc1[N+](=O)[O-]	4	?	-9%	i	-12	0%
Cc1ccc2nc(-c3cccc(SC4CCCCC4)c3)c(NC3CCCCC3)n2c1	2	i	22%	i	24	11%
O=C(CN1C(=O)C2(SCC(=O)N2c2cccc(Cl)c2)c2ccccc21)NC1CCCCC1 (stereo unspecified)	-1	i	nt	?	nt	nt
CN(C)CCCN(C(=O)c1ccc(S(=O)(=O)N2CCc3ccccc32)cc1)c1nc2ccc(F)cc2s1	-16	i	?	i	0	6%
O=C(c1ccc(F)cc1F)N1CCC(c2nc(-c3ccc(S(=O)(=O)N4CCCC4)cc3)no2)CC1	-10	nt	nt	nt	nt	nt
Cc1cccc(NC(=S)NC(=O)/C=C/c2ccco2)c1	-10	5.2µM*	2.1µM*	4.6µM*	0	?
CC(=O)Nc1ccc(C(=O)OCC(=O)c2cccc([N+](=O)[O-])c2)cc1	3	i	-6%	i	-1	-5%
Cc1ccccc1NC(=O)N1CCCC(c2nc(-c3ccc(C(C)C)cc3)no2)C1 (stereo unspecified)	10	i	2%	18µM*	13	15µM*
CCOC(=O)Cc1ccc(NC(=O)NC(C)c2c(-n3cccc3)sc(C)c2C)cc1 (stereo unspecified)	5	nt	nt	nt	nt	nt
O=C(Nc1ccc(Cl)cc1)c1cc(S(=O)(=O)N2CCOCC2)cs1	-1	9.2µM*	-1%	?	18	28%
COc1ccc(OC)c(NC(=O)C2CCN(S(=O)(=O)c3ccc4c(c3)CCCC(=O)N4)CC2)c1	2	i	nt	i	nt	nt
CCOC(=O)C1(C)CCN1C(=O)c1ccc(C(C)(C)C)cc1 (stereo unspecified)	-7	i	nt	i	-4	nt
CCC(CC)C(=O)Nc1ccc2nc(SCC(=O)N3CCOCC3)sc2c1	11	nt	nt	nt	nt	nt
Nc1ncnc2c1ncn2[C@@H]1O[C@H](CNC(=O)[C@@H](N)CO)[C@@H](O)[C@H]1O	5	i	-3%	i	-13	0%
CCOC(=O)c1c(C)c(-c2ccccc2)n(CC(=O)Nc2ccc(OCC)cc2)c1C	5	i	nt	i	nt	nt
SMILES	DRD3 agonist	KB-V1 MDR tox	SW480 rereplic	KB-3-1 tox	DRD3 antagonist	MCF10A rereplic
O=C(OCCN1C(=O)c2cccc3c(N4CCOCC4)ccc(c23)C1=O)c1cccc(Cl)c1	4	?	?	13µM*	47	2%
CN(C)Cc1c(O)ccc2cc(-c3nc4ccccc4n3C)c(=O)oc12	1	i	3.7µM*	i	33	5.8µM*
CCCCN(C(=O)C1CCN(C(=O)c2ccccc2C)CC1)c1c(N)n(CC(C)C)c(=O)[nH]c1=O	8	i	20%	i	-6	8%
Cc1cccc(NC(=O)Nc2nnc(N(C)Cc3ccccc3)s2)c1	9	i	nt	i	nt	nt
Cc1ccc(/C=N/N2C(=S)SC(C)(C)C2N(O)C(=O)Nc2ccc([N+](=O)[O-])cc2)cc1 (stereo unspecified)	-7	?	?	i	-58*	?
C=C(C)CSc1nnc2[nH]c(=O)cc(N)n12	-8	18µM*	-1%[9.22 µM]	16µM*	4	1%
CCN(CC)C(=O)C1CCN(S(=O)(=O)c2ccc3oc4ccccc4c3c2)CC1	20	12µM*	-6%	i	55	1%
COc1cccc(N2CCN(S(=O)(=O)c3ccc(-c4ccno4)cc3OC)CC2)c1	1	i	nt	i	nt	nt
COc1ccccc1-c1c(-c2ccc(OCC(=O)NN)cc2O)n[nH]c1C(F)(F)F	2	i	13%	i	2	?
CCC(CC)c1nnc(NC(=O)Oc2ccccc2)s1	-3	i	-3%	i	-69*	-2%
CCN(Cc1ccccc1)C(=O)c1cc2ccc3cccnc3c2[nH]1	-11	i	nt	i	nt	nt
COC(=O)C1=CN(c2cc(C)cc(C)c2)C=C(C(=O)OC)C1c1cccc(F)c1	-9	?	?	i	-8	3.7µM*
CCN1CCN(C(=O)Cn2c(=O)sc3ccccc32)CC1	4	?	-1%	i	-98*	-3%
COC(=O)C1=CN(c2ccc(F)cc2)C(N)=C(C#N)C1c1ccc(-c2ccccc2)cc1 (stereo unspecified)	-10	16µM*	nt	?	?	nt
COc1cccc(CNS(=O)(=O)c2ccccc2Br)c1OC	32*	i	-22%	i	6	-50%
O=C(/C=C/c1ccco1)NC(=S)Nc1cc(-c2nc3ccccc3s2)ccc1Cl	-4	?	?	i	-21	?
CCCCn1c(N)c(N(CC)C(=O)c2cnc(C)cn2)c(=O)[nH]c1=O	5	i	3%	i	6	5%
O=C(c1cnc2sccn2c1=O)N1CCCc2ccccc21	-5	i	-3%	i	-52*	-7%
Brc1ccc2nc(-c3cccs3)c(NCC3CCCO3)n2c1 (stereo unspecified)	8	i	46%	i	4	21µM*
Cc1cc(C)n(-c2nc(N(c3ccccc3)c3ccccc3)nc(-n3nc(C)cc3C)n2)n1	22	2.6µM*	17%	18µM*	?	?
